In PubChem BioAssay (NCI):
“And” between values parts separate entries of the source, which are not always exact repeats. Identical values can stand only once. About 79,000 compounds went through this panel and 15% of them were active in at least one assay; those are over-represented in the sample as a whole. Some structures have more than one record in an assay (separate samples or runs), and their calls can disagree. The source made the active and inactive calls. Cut-off read from the data, not from the text of the source: active = growth inhibition above about 70%; inactive = the rest.

How the values were obtained:
[1] = NCI Yeast Anticancer Drug Screen. Data for the rad52 strain (AID 147);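 note: 0% = growth of vehicle-treated control cultures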; conditions: S. cerevisiae rad52 mutant growth inhibition, stronger effect = higher value
Procedure, shortened: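 Screen used a yeast mutant impaired in DNA repair. After compound exposure, growth was measured. Values reflect inhibition compared with vehicle-treated cells.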

[2] = NCI Yeast Anticancer Drug Screen. Data for the wt1 strain (AID 149);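 note: 0% = growth of vehicle-treated wt1 cultures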; conditions: S. cerevisiae wt1 strain (SPY 50644) growth inhibition, stronger effect = higher value
Procedure, shortened: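 Compounds are added to wt1 yeast cultures. Growth is then measured. Inhibition is expressed relative to vehicle-treated controls.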

[3] = NCI Yeast Anticancer Drug Screen. Data for the rad50EPP+ strain (AID 151);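 note: 0% = growth of vehicle-treated control cultures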; conditions: S. cerevisiae rad50 mutant strain, stronger effect = higher value
Procedure, shortened: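 Exposing the rad50EPP+ strain to each compound, growth was compared with vehicle-only cultures to give inhibition.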

[4] = NCI Yeast Anticancer Drug Screen. Data for the mgt1 strain (AID 153); conditions: S. cerevisiae mgt1 mutant growth inhibition, stronger effect = higher value
Procedure, shortened: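 Genetically defined yeast (mgt1) treated with compound; inhibition of growth expressed against vehicle-treated controls.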

[5] = NCI Yeast Anticancer Drug Screen. Data for the rad50 strain (AID 155);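 note: 0% = growth of vehicle-only cultures of the same strain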; conditions: S. cerevisiae rad50 strain growth inhibition, stronger effect = higher value
Procedure, shortened: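 Inhibition values express reduced yeast growth in compound-treated cultures relative to vehicle-treated controls.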

[6] = NCI Yeast Anticancer Drug Screen. Data for the mec2-1 strain (AID 157); conditions: S. cerevisiae mec2-1 strain, stronger effect = higher value
Procedure, shortened: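 Readout is yeast growth inhibition, normalised to vehicle-treated controls, in the mec2-1 strain exposed to compound.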

[7] = NCI Yeast Anticancer Drug Screen. Data for the rad14 strain (AID 159);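 note: 0% = growth of vehicle-treated control cultures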; conditions: S. cerevisiae rad14 strain growth inhibition, stronger effect = higher value
Procedure, shortened: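 A mutant yeast strain defective in DNA damage repair is treated with compound; inhibition of its growth is scored against untreated, vehicle-exposed cultures.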

[8] = at 5.0 µM (retest, dose inferred, filed as 0.5)
[9] = at 50.0 µM (retest, dose inferred, filed as 5.0)

For `O=C(NNc1ccccc1)C(O)C(O)C(O)C(O)C(O)CO` (stereo unspecified), the growth inhibition ([1]; at 1.2 µM) was 3% (inactive), the growth inhibition ([1]; at 3.7 µM) was 11% (inactive) and the growth inhibition ([1]; at 11.0 µM) was 29% (inactive). For the same compound, the growth inhibition ([1]; at 33.0 µM) was 53% (inactive), the growth inhibition ([1]; at 100.0 µM) was 93% (active) and the growth inhibition ([2]; at 1.2 µM) was 4% (inactive). For the same compound, the growth inhibition ([2]; at 3.7 µM) was 12% (inactive), the growth inhibition ([2]; at 11.0 µM) was 31% (inactive) and the growth inhibition ([2]; at 33.0 µM) was 52% (inactive). For the same compound, the growth inhibition ([2]; at 100.0 µM) was 70% (active), the growth inhibition ([3]; at 1.2 µM) was 9% (inactive) and the growth inhibition ([3]; at 3.7 µM) was 29% (inactive). The growth inhibition ([3]; at 11.0 µM) was 43% (inactive), the growth inhibition ([3]; at 33.0 µM) was 64% (inactive) and the growth inhibition ([3]; at 100.0 µM) was 86% (active). For the same compound, the growth inhibition ([4]; at 1.2 µM) was 6% (inactive), the growth inhibition ([4]; at 3.7 µM) was 12% (inactive) and the growth inhibition ([4]; at 11.0 µM) was 23% (inactive). The growth inhibition ([4]; at 33.0 µM) was 50% (inactive), the growth inhibition ([4]; at 100.0 µM) was 88% (active) and the growth inhibition ([5]; at 1.2 µM) was 5% (inactive). The growth inhibition ([5]; at 3.7 µM) was 7% (inactive), the growth inhibition [5, 8] was 24% (inactive) and 10% (inactive) and the growth inhibition ([5]; at 11.0 µM) was 21% (inactive). The growth inhibition ([5]; at 33.0 µM) was 40% (inactive), the growth inhibition [5, 9] was 48% (inactive) and 56% (inactive) and 87% (active) and the growth inhibition ([5]; at 50.0 µM) was 91.7% (active) and 24.9% (inactive) and 57.1% (inactive). For the same compound, the growth inhibition ([5]; at 100.0 µM) was 84% (active), the growth inhibition ([6]; at 1.2 µM) was -2% (inactive) and the growth inhibition ([6]; at 3.7 µM) was 2% (inactive). The growth inhibition [6, 8] was -5% (inactive) and 6% (inactive) and 1% (inactive), the growth inhibition ([6]; at 11.0 µM) was 31% (inactive) and the growth inhibition ([6]; at 33.0 µM) was 52% (inactive). The growth inhibition [6, 9] was 39% (inactive) and 48% (inactive) and 87% (active), the growth inhibition ([6]; at 50.0 µM) was 51.7% (inactive) and 26.8% (inactive) and 80.2% (active) and the growth inhibition ([6]; at 100.0 µM) was 82% (active). For the same compound, the growth inhibition ([7]; at 1.2 µM) was 0% (inactive), the growth inhibition ([7]; at 3.7 µM) was -1% (inactive) and the growth inhibition ([7]; at 11.0 µM) was 8% (inactive). The growth inhibition ([7]; at 33.0 µM) was 20% (inactive) and the growth inhibition ([7]; at 100.0 µM) was 59% (inactive).
